aDG glyco up = alpha-DG glycosylation activation; Pro5-aDG cells, alpha-DG glycosylation AlphaScreen (IIH6); 0% Pro5, 100% B10-LARGE cell signal; activation, % at 10 µM; 360,000 compounds, 0.22% hits; AID 624168;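 active = activation of at least 8% versus controls, or a plate z-score of at least 8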;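 note: Pro5 are CHO cells carrying HIG-tagged alpha-DG that lacks glycosylation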
A3A deaminase = human APOBEC3A DNA deaminase inhibition; 330,000 compounds, 0.41% hits; AID 493011; recombinant A3A, FAM/TAMRA ssDNA deamination fluorescence; inhibition, % at 20 µM;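 active = at least 40% inhibition at 20 µM here, with at most 30% in a related deaminase screen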;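 note: plate controls were A3A with DMSO for no effect and wells lacking A3A enzyme for full effect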
rCAG RNA binder = r(CAG) repeat RNA binding; 370,000 compounds, 1.3% hits; AID 651821; inhibition, % at 3 µM; TO-PRO-1 dye displacement fluorescence;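 active = inhibition above the plate cutoff, the mean of all test compounds on that plate plus 3 SD, cut at about 35% in these data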;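 note: 0% = DMSO alone and 100% = 100 µM mitoxantrone as full dye displacement; higher means more dye released from RNA so lower well fluorescence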
ALR H2O2 inh = human ALR oxidase inhibition via reduced H2O2; P55789; purified ALR, DTT oxidation, H2O2 HRP-luminol luminescence; inhibition, % (no concentration beside the values); 290,000 compounds, 3.8% hits;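 active = mean replicate inhibition above about 79%, with every replicate also reaching it, limit read from the data; inconclusive = only one of the two criteria met; inactive = mean below limit and not every replicate reaching it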
A3G deaminase = APOBEC3G (human) deaminase inhibition | AID 493012 | inhibition, % at 20 µM | Q9HC16 | recombinant A3G, ssDNA deamination FAM/TAMRA fluorescence | 330,000 compounds, 0.28% hits;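 active = inhibition of at least 40% at 20 µM, with no more than 30% in the related APOBEC3A deaminase screen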;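 note: plate controls were DMSO wells with A3G for no effect and wells lacking A3G enzyme for full effect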
Target sequence (Q9HC16 whole entry, looked up): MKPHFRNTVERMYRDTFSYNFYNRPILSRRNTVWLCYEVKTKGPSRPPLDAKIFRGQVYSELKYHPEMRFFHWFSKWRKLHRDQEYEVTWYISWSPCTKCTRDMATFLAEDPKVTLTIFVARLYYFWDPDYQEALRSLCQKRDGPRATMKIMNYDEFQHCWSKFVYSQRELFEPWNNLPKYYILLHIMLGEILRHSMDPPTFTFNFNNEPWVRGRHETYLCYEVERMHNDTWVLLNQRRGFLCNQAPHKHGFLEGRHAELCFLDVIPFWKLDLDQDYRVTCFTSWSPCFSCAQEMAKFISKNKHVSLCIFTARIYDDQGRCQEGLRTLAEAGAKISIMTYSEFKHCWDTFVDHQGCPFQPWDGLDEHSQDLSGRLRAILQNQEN
PHOSPHO1 block = PHOSPHO1 (human) inhibition. Q8TCT1. recombinant PHOSPHO1, absorbance phosphatase assay. inhibition, % at 13.3 µM. 290,000 compounds, 1.1% hits. AID 1565; in the data active = inhibition above about 60%
Target sequence (Q8TCT1 whole entry, looked up): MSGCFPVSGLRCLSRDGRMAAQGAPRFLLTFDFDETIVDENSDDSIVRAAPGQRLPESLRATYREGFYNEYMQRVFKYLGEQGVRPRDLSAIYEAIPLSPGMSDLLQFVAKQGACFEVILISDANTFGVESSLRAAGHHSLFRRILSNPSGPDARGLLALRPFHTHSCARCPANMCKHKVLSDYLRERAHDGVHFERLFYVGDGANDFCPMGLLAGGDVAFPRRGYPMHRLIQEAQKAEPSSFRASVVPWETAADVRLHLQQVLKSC
APOBEC3G confirm = APOBEC3G (human) deaminase inhibition, confirmed. AID 493152. inhibition, % at 20 µM. shares compounds with A3G deaminase. recombinant A3G ssDNA deaminase, UDG/FAM-TAMRA fluorescence. 890 compounds, 72% hits;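 active = inhibition reaching a set limit in any replicate at 20 µM, the limit being 80% of the first screen's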
UDG ctr A3G = inhibits E. coli UDG, flagging false APOBEC3G inhibitors; shares compounds with A3G deaminase; UDG counterscreen, FAM/TAMRA oligo fluorescence; inhibition, % at 20 µM; 710 tested, under 10 active; AID 504715;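 active = compounds giving 40% or more inhibition at 20 µM in any one of the three replicates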;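 note: plate controls were DMSO wells with UDG and oligo for no effect and DMSO wells lacking both for full effect; inhibitors lower the FAM signal released by uracil excision and alkaline cleavage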
The depositor's hits bear a star; ? = inconclusive; / = not tested or not shown; + = active, no number. Sampled rows, rich in hits. Any-hit rate of the full collection: about 5.4%.

SMILES	aDG glyco up	A3A deaminase	rCAG RNA binder	ALR H2O2 inh	A3G deaminase	PHOSPHO1 block	APOBEC3G confirm	UDG ctr A3G
Cc1ccccc1-c1ccc2c(c1)[C@@H]1C[C@H]3[C@@H](CN1CC2)[C@H](C)OC(C1CCCCC1)N3C (some centres not stated)	/	/	6.5	/	/	/	/	/
NNc1cc(C(=O)O)ccc1Cl	0.0	-2.9	4.0	1.6	40.5*	-106.3	20.1	-1.8
CC(=O)Cn1cnc2c(cnn2-c2ccc(F)cc2)c1=O	-0.4	/	1.0	/	/	/	/	/
COc1ccccc1/C=C/C=N/n1c(-c2ccncc2)n[nH]c1=S	0.2	-6.0	4.6	17.7	46.9*	78.7*	79.5*	4.5
CN[C@H]1C[C@H]2c3cc(-c4ccc5c(c4)OCO5)ccc3CCN2C[C@H]1[C@H](C)O	/	/	9.8	/	/	/	/	/
Cc1cc2occ(CC(=O)NCc3cccs3)c2cc1C(C)C	0.0	0.3	4.6	-7.5	-4.0	1.9	/	/
CN1CCCCC(NC(=O)CCl)C1=O (configuration not stated)	/	/	0.6	/	/	/	/	/
FC(F)Oc1ccc(/C=N/n2c(Cc3ccc(Br)cc3)n[nH]c2=S)cc1	-0.1	3.7	30.4	65.0	47.8*	30.7	42.3*	-1.7
Cc1ccc(-n2[nH]c(=O)c(-c3ccccn3)c2C)cc1	-0.1	-4.1	6.0	19.3	-9.5	31.1	/	/
CC(C)(C)c1ccc(-c2nnc(SCC(=O)Nc3ccc(Oc4ccccc4)cc3)n2Cc2ccco2)cc1	/	/	8.8	/	/	/	/	/
c1ccc2c(c1)OCC(c1nnc3sc(-c4ccc5c(c4)OCO5)nn13)O2 (configuration not stated)	-0.1	-1.9	-0.3	-12.0	57.3*	83.5*	47.5*	-2.7
Cc1c(NC(=O)COC(=O)CSc2ccc(C(N)=O)cc2[N+](=O)[O-])c(=O)n(-c2ccccc2)n1C	0.0	-3.9	1.2	2.1	0.2	27.0	/	/
Cc1onc(-c2ccccc2)c1C(=O)Nc1nnc(COc2ccc(Cl)cc2)s1	1.4	-0.9	/	-3.5	57.6*	37.3	38.4*	-3.0
Nn1c(SCC(=O)Nc2nccs2)nnc1-c1cc(-c2ccc(Cl)cc2)n[nH]1	/	/	7.4	/	/	/	/	/
COc1ccccc1NS(=O)(=O)c1cc(NC(=O)c2cc[n+]([O-])cc2)ccc1N1CCCC1	0.0	2.5	4.2	39.6	44.5*	-23.5	33.9*	2.5
Clc1ccccc1-c1nnc2sc(-c3ccc4c(c3)OCO4)nn12	-0.2	-1.1	12.0	-3.0	53.1*	78.7*	39.5*	-6.0
Nc1cc(S(=O)(=O)Nc2ccc(Cl)cc2)ccc1N1CCOCC1	1.0	2.4	5.4	39.4	45.7*	-2.6	16.8*	-3.9
CC(C)C(C(=O)Nc1nccs1)c1ccccc1 (configuration not stated)	0.0	2.9	0.3	-2.4	48.1*	2.6	0.0	/
CC(C)(C)/C(O)=C(/C#N)c1nc2ccccc2[nH]1	-0.1	-3.1	0.5	0.8	-5.1	4.6	/	/
CC(C)(C)OC(=O)N[C@H]1C=C[C@@H](CC(=O)OCC(F)(F)F)C1	/	/	0.4	/	/	/	/	/
Cc1ccc(-c2n[nH]c(=S)n2/N=C/c2ccncc2)cc1	-0.3	-1.7	-1.7	-5.9	53.1*	-28.8	65.5*	7.3
COc1cc(NC(=O)C2CCCN(S(=O)(=O)c3ccc(Cl)s3)C2)cc(OC)c1 (configuration not stated)	/	/	7.7	/	/	/	/	/
O=C(CN1C(=O)S/C(=C\C=C\c2ccccc2)C1=O)Nc1cccc(O)c1	-0.2	5.3	17.7	12.7	-4.7	-2.4	/	/
COC(=O)[C@H](C(C)C)N1CCc2nnn(Cc3ccccc3)c2-c2cc(F)ccc2S1(=O)=O	/	/	-3.0	/	/	/	/	/
CC(=O)N/C(=C/c1ccccc1)C(=O)NC(Cc1ccccc1)C(=O)O (configuration not stated)	-0.1	2.1	0.0	2.8	42.6*	8.4	-0.1	/
SMILES	aDG glyco up	A3A deaminase	rCAG RNA binder	ALR H2O2 inh	A3G deaminase	PHOSPHO1 block	APOBEC3G confirm	UDG ctr A3G
CCOC(=O)C1CCCN(c2c(NCCN(CC)c3ccccc3)c(=O)c2=O)C1 (configuration not stated)	0.1	-8.5	-1.2	/	-7.7	26.2	/	/
COc1ccccc1NS(=O)(=O)c1cc(NC(=O)c2sccc2C)ccc1N1CCCC1	0.5	-1.2	12.1	-2.6	42.1*	-82.7	+	-3.1
S=c1[nH]nc(-c2ccco2)n1/N=C/c1ccccc1Cl	-0.2	-5.0	0.5	2.9	44.7*	37.5	37.3*	3.2
Clc1ccccc1-c1nnc2sc(CCc3ccccc3)nn12	0.2	2.1	4.0	-4.4	63.5*	63.2*	50.9*	-2.0
COc1ccccc1/C=C/C=N/n1c(-c2ccccn2)n[nH]c1=S	0.1	-4.2	0.8	/	45.3*	16.0	87.5*	-4.2
Cc1ccc(C)n1-c1nc(=S)[nH][nH]1	0.4	0.6	11.2	46.4	58.6*	102.0*	73.7*	-1.8
COC(=O)Cc1nnn2c1CC(OC)c1cc(Br)ccc1-2 (configuration not stated)	/	/	2.4	/	/	/	/	/
Cc1cc(O)c(/C=N/Nc2ccccc2Cl)c(=O)o1	5.2	-2.1	2.0	?	46.7*	-92.6	2.6	-1.7
COc1cc(/C=N/n2cc(-c3ccccc3)[nH]c2=S)cc(OC)c1O	-0.1	-14.4	7.3	/	45.7*	24.6	85.0*	0.9
O=C(OC12CCCN(C1)/C(=C/c1cccnc1)C2)c1ccc(F)cc1 (configuration not stated)	/	/	-0.2	/	/	/	/	/
COc1ccc(Cl)cc1NC(=O)c1ccccc1C	0.1	0.8	-1.2	-11.0	40.7*	1.1	2.4	/
CC(=O)CSc1nc2ccccc2o1	-0.3	-6.8	-1.6	-8.5	-2.6	3.4	/	/
CSc1ccc(NC(=O)NCc2ccccc2)cc1	0.0	-0.7	5.8	-4.8	-7.7	-10.4	/	/
COCC(=O)Oc1c(S(=O)(=O)c2ccccc2)c(C)nn1C(C)(C)C	-0.1	0.8	-0.2	3.4	92.9*	9.3	-0.3	/
O=c1c2c([N+](=O)[O-])cc([N+](=O)[O-])cc2sn1-c1ccc(Br)cc1	-0.4	3.6	/	-7.1	74.9*	88.7*	72.2*	/
CC(=O)c1ccc(NS(=O)(=O)c2ccc3ccccc3c2)cc1	-0.1	0.4	3.1	0.4	12.0	2.4	/	/
COc1ccc(Nc2nc(Cl)nc(NCCO)n2)cc1	0.0	2.9	-2.5	/	-8.2	-9.4	/	/
Cc1cc(-c2n[nH]c(=S)n2/N=C/C=C/c2ccccc2)n[nH]1	-0.3	-1.9	7.2	23.0	46.5*	49.3	72.1*	1.1
CCNc1nc(NCC)n2c(SCC(=O)Nc3ccc(CC)cc3)nnc2n1	0.2	3.4	/	98.7*	49.0*	/	47.4*	-1.2
